Experimental data: PubChem BioAssay (NCATS)
Where “and” joins values, the source holds several entries; their conditions need not be identical. Equal values may be shown once. Records with an inconclusive call do not appear. Where a call stands in place of a potency, no number is given. Calls of active or inactive are those of the source. Unless noted, calls come from the whole dose curve; as a rule, active = well fitted curve in the direction sought with a large enough effect; inconclusive = small, poorly fitted or top-dose-only effect, or another doubt; inactive = no such curve, though single readings can be large; an effect the other way counts as inactive or inconclusive.

Key:
[1] = Primary qHTS for small molecule stabilizers of the endoplasmic reticulum resident proteome: Secreted ER Calcium Modulated Protein (SERCaMP) assay (AID 1508630)
How it was run: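 GLuc-SERCaMP-expressing SH-SY5Y cells, pretreated 16 h with compound, are challenged with thapsigargin to empty ER calcium stores; after 4 h, coelenterazine is added directly to the medium and luminescence is imaged.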

[2] = molecular target: Cytochrome P450 2D6 (Homo sapiens) (UniProt P10635); experiment: Cytochrome P450 family 2 subfamily D member 6 (CYP2D6) small molecule antagonists: luciferase biochemical (cell-free) qHTS assay (AID 1645840; active = well fitted curve in the direction sought with a large enough effect in the repeat runs; an effect the other way counts as inactive or inconclusive; note: nearly all actives have a fitted effect of over 55% in size; note: potency is the fitted concentration of half-maximal effect)
How it was run: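 P450-Glo luminescent screen: recombinant CYP2D6 enzyme–proluciferin substrate mix preincubated with compound 10 min at room temperature, then NADPH regeneration added for 1 h at room temperature. Detection reagent added for 20 min; luciferin light read as relative luminescence units.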

[3] = molecular target: Cytochrome P450 2C9 (Homo sapiens) (UniProt P11712); experiment: Cytochrome P450 family 2 subfamily C member 9 (CYP2C9) small molecule antagonists: luciferase biochemical (cell-free) qHTS assay (AID 1645842; active = well fitted curve in the direction sought with a large enough effect in the repeat runs; an effect the other way counts as inactive or inconclusive; note: nearly all actives have a fitted effect of over 55% in size; note: potency is the fitted concentration of half-maximal effect)
How it was run: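 Luminescence, after 20 min with luciferin detection reagent, reflected CYP2C9 turnover during a 1 h NADPH-driven reaction at 37C. Enzyme-substrate mix contained 0.4% bovine serum albumin and was preincubated with compound 10 min at room temperature.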

[4] = molecular target: N-terminal Xaa-Pro-Lys N-methyltransferase 1 (Homo sapiens) (UniProt Q9BV86); experiment: Confirmatory qHTS for Inhibitors of N-terminal methyltransferase 1 (NTMT1): MTaseGlo Assay (AID 1645874); note: potency is the fitted concentration of half-maximal effect; nearly all actives have a fitted effect of over 65% in size
How it was run: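 Preincubation of NTMT1 (125 nM) plus SAM (100 uM) with test compounds lasted 15 min; methylation of 1 uM SPKRIA then proceeded 30 min in the dark at room temperature. Luciferase signal reported SAH produced.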

[5] = Primary qHTS for inhibitors of nuclear receptor binding SET domain protein 2 (NSD2) in an isogenic RCH-ACV NSD2 p.E1099K mutant (9B) (AID 1645876); note: potency is the fitted concentration of half-maximal effect; nearly all actives have a fitted effect of over 70% in size
[6] = Primary qHTS for inhibitors of nuclear receptor binding SET domain protein 2 (NSD2) in an RCH-ACV wild type WT cells (2C) (AID 1645877); note: potency is the fitted concentration of half-maximal effect; nearly all actives have a fitted effect of over 70% in size
[7] = molecular target: Cytochrome P450 3A4 (Homo sapiens) (UniProt P08684); experiment: Cytochrome P450 family 3 subfamily A member 4 (CYP3A4) small molecule antagonists: luciferase qHTS assay (AID 1645841; active = well fitted curve in the direction sought with a large enough effect in the repeat runs; an effect the other way counts as inactive or inconclusive; note: nearly all actives have a fitted effect of over 45% in size)
How it was run: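 P450-Glo CYP3A4 enzyme with proluciferin substrate was preincubated with DMSO-dissolved compounds for 10 min at room temperature. NADPH regeneration solution started a 1 h reaction. Detection reagent stopped it, and luminescence was read after 20 min.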

Cytochrome P450 2D6 (Homo sapiens), sequence (P10635 whole entry, looked up): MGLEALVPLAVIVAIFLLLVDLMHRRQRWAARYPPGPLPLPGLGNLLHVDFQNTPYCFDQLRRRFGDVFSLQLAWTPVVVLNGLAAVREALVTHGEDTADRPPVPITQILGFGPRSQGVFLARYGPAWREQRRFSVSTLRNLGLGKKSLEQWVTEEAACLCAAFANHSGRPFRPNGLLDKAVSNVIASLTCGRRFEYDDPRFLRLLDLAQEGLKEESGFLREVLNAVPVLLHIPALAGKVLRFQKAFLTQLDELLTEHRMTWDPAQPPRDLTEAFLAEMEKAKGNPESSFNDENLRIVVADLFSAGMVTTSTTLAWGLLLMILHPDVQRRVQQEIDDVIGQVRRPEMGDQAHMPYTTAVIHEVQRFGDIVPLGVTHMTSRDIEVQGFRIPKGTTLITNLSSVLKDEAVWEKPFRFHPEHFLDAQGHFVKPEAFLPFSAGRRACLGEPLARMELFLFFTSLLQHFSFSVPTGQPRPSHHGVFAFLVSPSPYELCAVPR
Cytochrome P450 2C9 (Homo sapiens), sequence (P11712 whole entry, looked up): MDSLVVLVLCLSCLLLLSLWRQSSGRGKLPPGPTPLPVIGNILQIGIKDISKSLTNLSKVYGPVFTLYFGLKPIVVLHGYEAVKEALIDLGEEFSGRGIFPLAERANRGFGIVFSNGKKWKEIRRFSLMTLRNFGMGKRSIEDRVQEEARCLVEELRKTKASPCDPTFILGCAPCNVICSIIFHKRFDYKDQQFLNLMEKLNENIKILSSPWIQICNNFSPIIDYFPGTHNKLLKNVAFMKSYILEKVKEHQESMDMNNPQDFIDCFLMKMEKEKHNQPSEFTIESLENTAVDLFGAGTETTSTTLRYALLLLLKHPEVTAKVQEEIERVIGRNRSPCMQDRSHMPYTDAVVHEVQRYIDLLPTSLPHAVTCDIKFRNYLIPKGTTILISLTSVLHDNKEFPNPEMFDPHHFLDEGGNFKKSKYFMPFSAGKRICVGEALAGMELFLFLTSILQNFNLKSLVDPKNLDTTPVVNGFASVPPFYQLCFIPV
N-terminal Xaa-Pro-Lys N-methyltransferase 1 (Homo sapiens), sequence (Q9BV86 whole entry, looked up): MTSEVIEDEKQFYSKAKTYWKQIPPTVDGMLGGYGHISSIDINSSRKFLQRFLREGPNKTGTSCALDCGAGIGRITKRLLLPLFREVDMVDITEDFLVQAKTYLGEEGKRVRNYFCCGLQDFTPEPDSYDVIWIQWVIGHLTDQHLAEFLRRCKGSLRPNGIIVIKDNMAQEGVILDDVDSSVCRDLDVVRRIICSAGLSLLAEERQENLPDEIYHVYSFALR
Cytochrome P450 3A4 (Homo sapiens), sequence (P08684 whole entry, looked up): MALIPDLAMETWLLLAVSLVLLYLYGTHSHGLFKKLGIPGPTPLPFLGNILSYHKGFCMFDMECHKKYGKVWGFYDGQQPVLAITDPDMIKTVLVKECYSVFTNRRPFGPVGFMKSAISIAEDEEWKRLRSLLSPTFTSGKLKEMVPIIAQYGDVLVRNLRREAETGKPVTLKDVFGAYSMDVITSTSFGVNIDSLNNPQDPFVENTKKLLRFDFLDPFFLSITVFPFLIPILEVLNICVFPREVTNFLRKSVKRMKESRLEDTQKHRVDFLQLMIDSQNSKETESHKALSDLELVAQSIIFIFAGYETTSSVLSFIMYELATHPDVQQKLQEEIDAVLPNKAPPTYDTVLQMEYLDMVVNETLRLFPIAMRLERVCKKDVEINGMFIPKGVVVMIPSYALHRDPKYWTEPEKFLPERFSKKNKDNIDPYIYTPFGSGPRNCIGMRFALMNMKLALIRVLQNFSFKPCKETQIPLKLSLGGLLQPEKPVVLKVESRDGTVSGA

**Q.** For `O=C(C=Cc1c(C(=O)O)[nH]c2cc(Cl)cc(Cl)c12)Nc1ccccc1`, which Potency [1] is on record?
**A.** inactive

**Q.** Which Potency [1] does the source give for `CCc1cc2c(cc1N1CCC(N3CCOCC3)CC1)C(C)(C)c1[nH]c3cc(C#N)ccc3c1C2=O` here?
**A.** inactive

**Q.** Which results are given for `Cc1cc(Nc2cc(CN3CCOCC3)c3nc(C)c(Cc4ccc(Cl)cc4F)n3n2)n[nH]1`?
**A.** Potency [1]: inactive; Potency [2]: 23.9 µM (active); Potency [3]: 12 µM (active); Potency [4]: 20.5 µM (active); Potency [5]: 3.26 µM (active) and 1.86 µM (active)

**Q.** For `CN(C)CC=CC(=O)Nc1cc2c(Nc3ccc(F)c(Cl)c3)ncnc2cc1O[C@H]1CCOC1`, which Potency [1] is on record?
**A.** inactive

**Q.** With `C1=CCOCc2cc(ccc2OCCN2CCCC2)Nc2nccc(n2)-c2cccc(c2)OCC1` as the compound, how does the Potency [1] read?
**A.** inactive

**Q.** Which results are given for `C#Cc1cccc(Nc2ncnc3cc(OC)c(OCCCCCCC(=O)NO)cc23)c1`?
**A.** Potency [1]: inactive; Potency [2]: 4.77 µM (active); Potency [3]: 10.7 µM (active); Potency [4]: 31.2 µM (active); Potency [5]: 515 nM (active) and 590 nM (active); Potency [6]: 230 nM (active) and 296 nM (active)

**Q.** Which Potency [1] does the source give for `Nc1ccn([C@@H]2O[C@H](CO)[C@H](O)C2(F)F)c(=O)n1` here?
**A.** inactive

**Q.** For `COc1c(OCCCN2CCOCC2)ccc2c3n(c(=NC(=O)c4cnc(N)nc4)nc12)CCN3`, which Potency [1] is on record?
**A.** inactive

**Q.** And the Potency [2]?
**A.** inactive

**Q.** And the outcome [7]?
**A.** inactive

**Q.** And the Potency [3]?
**A.** inactive

**Q.** What about the Potency [5] of the same compound?
**A.** 9.4 nM (active) and 24.1 nM (active)

**Q.** With `CCC1=C[C@@H]2CN(C1)Cc1c([nH]c3ccccc13)[C@@](C(=O)OC)(c1cc3c(cc1OC)N(C)[C@@H]1[C@@](O)(C(=O)OC)[C@H](OC(C)=O)[C@]4(CC)C=CCN5CC[C@]31[C@@H]54)C2` as the compound, how does the Potency [1] read?
**A.** inactive
